Hits are enriched below; roughly 11% of the tested compounds scored in any of these assays.
VDR inhibitor: Inhibitors of the vitamin D receptor (VDR): qHTS | AID 504847, 2011 | Potency, µM, usual class: inhibitors | Vitamin D3 receptor (Homo sapiens), P11473 | 400,000 compounds, 0.93% hits | VDR-SRC2-3 peptide fluorescence polarization, 2 h
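Fluorescence polarization assay measuring small-molecule disruption of VDR binding to the coregulator peptide SRC2-3. Compounds were pin-transferred (23 nl) into the reagent mix and incubated 2 h at room temperature before reading.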
G9a inh: qHTS Assay for Inhibitors of Histone Lysine Methyltransferase G9a | G9a H3K9 monomethylation, AlphaScreen, 2 h | Potency, µM (highest dose often 102 µM), most hits filed as inhibitors | 350,000 compounds, 8.8% hits; further: nearly all actives have a fitted effect of over 75% in size
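Compounds were preincubated with 20 nM G9a for 15 min, after which biotinylated H3K9 peptide (500 nM) and SAM (20 uM) started a 2 h room-temperature reaction. Monomethylated product was quantified by antibody-based AlphaScreen chemiluminescence.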
BAZ2B block: qHTS Assay for Inhibitors of BAZ2B. Potency, µM (doses to about 114 µM), actives largely listed as inhibitors. Bromodomain adjacent to zinc finger domain protein 2B (Homo sapiens), Q9UIF8. AlphaScreen BAZ2B-H3K14Ac peptide displacement. 360,000 compounds, 4.4% hits. AID 504333, 2011; further: nearly all actives have a fitted effect of over 60% in size
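AlphaScreen displacement of biotin-H3(5-23)K14Ac peptide (50 nM final) from BAZ2B (50 nM final) in PBS pH 7.4, 0.01% Tween-20; complex preformed 30 min RT, then compounds (top 110 uM) 30 min RT, beads 20 min dark.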
HP1b binding inh: HTS for Inhibitors of HP1-beta Chromodomain Interactions with Methylated Histone Tails | Chromobox protein homolog 1 (Homo sapiens), P83916 | AlphaScreen HP1-beta / biotin-H3K9me3 peptide binding | Potency, µM (titrated, usually from 114 µM), actives largely listed as inhibitors | 390,000 compounds, 0.56% hits | AID 540317, 2011; further: nearly all actives have a fitted effect of over 70% in size
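HP1-beta protein (50 nM final) preincubated 30 min at room temperature with biotinylated H3(1-18)K9me3 peptide (50 nM) in PBS pH 7.4, 0.01% Tween-20, then compound added for 30 min. AlphaScreen streptavidin donor/nickel chelate acceptor beads (10 ug/mL final), 30 min dark, luminescence read.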
PLK1 PBD inh: qHTS for Inhibitors of PLK1-PDB (polo-like kinase 1 - polo-box domain): Primary Screen; Potency, µM, most hits filed as inhibitors; AID 720504, 2013; Serine/threonine-protein kinase PLK1 (Homo sapiens), P53350; Plk1 PBD binding of FITC phosphopeptide, fluorescence polarization; 360,000 compounds, 2.8% hits; further: series mostly up to about 57 µM; nearly all actives have a fitted effect of over 65% in size
Target sequence (P53350 whole entry, looked up, the tested form may be a part): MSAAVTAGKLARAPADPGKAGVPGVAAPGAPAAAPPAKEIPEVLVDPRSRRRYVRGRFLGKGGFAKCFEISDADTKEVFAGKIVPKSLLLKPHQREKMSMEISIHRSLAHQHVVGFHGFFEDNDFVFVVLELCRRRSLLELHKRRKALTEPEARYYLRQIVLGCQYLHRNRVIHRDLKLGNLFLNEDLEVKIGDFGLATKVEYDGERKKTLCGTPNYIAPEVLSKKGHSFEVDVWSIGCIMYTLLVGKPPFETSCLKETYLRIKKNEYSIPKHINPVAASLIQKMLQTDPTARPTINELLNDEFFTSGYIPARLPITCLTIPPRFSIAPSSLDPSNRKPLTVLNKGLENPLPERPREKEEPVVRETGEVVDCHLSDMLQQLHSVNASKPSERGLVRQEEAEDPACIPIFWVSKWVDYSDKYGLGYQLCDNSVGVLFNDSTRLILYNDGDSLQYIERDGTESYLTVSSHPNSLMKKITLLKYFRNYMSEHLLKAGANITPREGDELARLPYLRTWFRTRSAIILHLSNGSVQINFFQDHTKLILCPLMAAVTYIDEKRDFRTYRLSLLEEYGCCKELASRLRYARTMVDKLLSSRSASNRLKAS
JMJD2A Tudor: qHTS Assay for Inhibitors of JMJD2A-Tudor Domain; Potency, µM (top dose mostly 114 µM), hits mostly inhibitors; Lysine-specific demethylase 4A (Homo sapiens), O75164; 390,000 compounds, 4.4% hits; AlphaScreen JMJD2A-Tudor / H3K4me3 peptide binding; AID 504339, 2011; further: nearly all actives have a fitted effect of over 50% in size
Numbers stand for hits; . = inactive; ? = inconclusive; / = not tested or not shown; [ ] = dose if it differs, or a comment. The call rests on the fitted dose curve; in most records, active means well fitted curve in the direction sought with a large enough effect; inconclusive means small, poorly fitted or top-dose-only effect, or another doubt; inactive means no such curve, though single readings can be large; an effect the other way counts as inactive or inconclusive.

SMILES	VDR inhibitor	G9a inh	BAZ2B block	HP1b binding inh	PLK1 PBD inh	JMJD2A Tudor
CCCCC/C=C\C/C=C\CCCCCCCC(=O)NCCc1ccc(O)c(O)c1	.	/	/	/	/	/
COC(=O)c1cc(C(=O)c2c(C)cc3ccccn23)cc([N+](=O)[O-])c1	.	31.6µM	?	?	.	44.7µM
COC(=O)c1ccc(CSc2ccc3nnc(-c4ccc(OC)cc4)n3n2)o1	/	.	.	/	/	/
COc1ccc(NC(=O)c2cc3ccccc3o2)cc1OC	?	?	.	.	23.8µM	?
COc1ccc(-c2nc3c(C#N)c[nH]n3c2NC2CCCCC2)cc1	.	.	.	.	/	.
COc1cccc(/C=C/C(=C2\C(=O)N(c3ccccc3)N=C2C)c2ccc(Br)cc2)c1OC	.	/	/	40µM	?	?
C/C(=N/Nc1ccc(C)cc1)C1(C)N(O)C(C)(C)C(c2ccco2)=[N+]1[O-] (stereo not given)	.	7.1µM	?	.	.	.
COC(=O)c1ccc(/C=C/C(=O)c2ccc(OC)cc2)cc1	?	.	.	.	.	100µM
O=C(O)c1ccc2c(c1)C(=O)N(c1cccc(C(=O)/C=C/c3ccccc3)c1)C2=O	?	/	.	.	42.3µM	.
COC(=O)c1cc2oc(C)cc2n1Cc1ccc(Cl)cc1	.	.	?	.	/	.
O=C(CS(=O)(=O)c1cn(CC(=O)N2CCCC2)c2ccccc12)Nc1ccccc1	.	.	.	.	.	.
COC(=O)C1=C(C)N(C2CCCCC2)C(=O)C1	.	.[12.7 µM]	.	.	.	.
COc1ccc([N+](=O)[O-])cc1C(=O)C(=O)c1ccccc1	.	/	.	.	.	.
O=C(CSc1n[nH]c(-c2ccccn2)n1)Nc1cccc(Cl)c1	.	?	5µM	.	.	6.3µM
CCC(=O)Nc1sc(Cc2ccc3c(c2)OCO3)c(C)c1C(N)=O	?	10µM	.	.	21µM	.
COc1ccc2c(ccc[n+]2[O-])c1	.	/	/	.	.	.
Nc1nc(-c2ccc(F)cc2)cs1	.	44.7µM	?	.	?	.
Cc1ccc(Cc2c[nH]c(=S)s2)cc1	.	7.08µM	?	.	6.7µM	?
S=c1[nH]nc(Cc2cccs2)n1-c1cccc2ccccc12	.	1.78µM	.	.	.	39.8µM
O=CN1CCN(S(=O)(=O)c2ccc(S(=O)(=O)NC3CCCCC3)cc2)CC1	.	44.7µM	.	.	.	.
COc1ccc(CCNC(=O)c2nc3ncccn3n2)cc1OC	.	.	.	.	23.8µM	.[11.4 µM]
CCCCOC(=O)C(C)Sc1n[nH]c(=O)[nH]c1=O (stereo not given)	.	.	.	.	26.7µM	.
CCC(=O)Nc1ccc(Nc2ccccc2)cc1	.	50µM	.	.	.	.
CCOC(=O)C1CCN(C/C=C/c2ccccc2)CC1	.	44.7µM	?	.	.	79.4µM
O=C(O)CCN1Cc2ccccc2C1=O	.	50.1µM	?	.	.	?
SMILES	VDR inhibitor	G9a inh	BAZ2B block	HP1b binding inh	PLK1 PBD inh	JMJD2A Tudor
CCn1ncc(C2=NOC(C(=O)NCc3ccc(OC)cc3)C2)c1C (stereo not given)	.	.[2.33 µM]	.	.	.	.
CC1CN(C(=O)COC(=O)c2cccc(S(=O)(=O)N3CCc4ccccc43)c2)CC(C)O1 (stereo not given)	.	/	/	.	.	.
Cc1ccc(C(=O)Nc2ccc(Cc3ccncc3)cc2)cc1[N+](=O)[O-]	.	.[12.7 µM]	.	.	.	.
Cc1ccc(C)c(N2CCN(C(=O)C3CCN(C(=O)c4cc5sccc5n4C)CC3)CC2)c1	.	?	25µM	.	/	?
CC1=C(C(=O)N2CCOCC2)CC(CC(=O)NCc2cccs2)C(=O)N1Cc1ccccc1 (stereo not given)	/	/	/	/	.	/
CCN(CC(=O)Nc1ccc(NC(C)=O)cc1)CC(=O)Nc1cccc2ccccc12	/	/	/	/	.	/
CCN(CC)CCCNC(=O)c1oc2c(c1C)-c1nn(Cc3ccc(Cl)cc3)cc1CC2	.	?	?	.	/	.
CC1CCN(CCOCCOc2ccc(Cl)cc2Br)CC1	.	10µM	79µM	?	.	4.5µM
CC(C)(C)OC(=O)[C@H](CCCCN)NC(=O)c1nc[nH]c1C(=O)N[C@@H](CCCCN)C(=O)OC(C)(C)C	.	/	/	.	?	50.1µM
Cc1ccc(-n2c(C(C)n3nc(C)c([N+](=O)[O-])c3C)n[nH]c2=S)cc1 (stereo not given)	.	3.98µM	.	.	.	12.6µM
Nc1ccc2c(c1)ncn2CCCn1cnc2cc(N)ccc21	.	.	79µM	.	.	45µM
CN(CCC#N)C(=O)COC(=O)c1c2c(nc3ccccc13)/C(=C\c1ccco1)CC2	.	/	/	?	.	?
CCNC(=S)N/N=C/c1ccc(OCC(=O)Nc2ccc(C)cc2)cc1	.	.	.	.	.	.
COc1ccc(Nc2cc(C(=O)NCc3ccco3)c3ccccc3n2)c(OC)c1	.	?	50µM	.	.	?
O=C(CSc1n[nH]c(-c2ccccc2)n1)c1ccc(O)c(O)c1	.	7.9µM	45µM	.	.	63µM
Cc1cc(C)cc(OCC(=O)Nc2ccc(-n3cnnn3)cc2)c1	.	.[12.7 µM]	.	.	.	.
COc1ccc(NC(=O)c2cc(-c3cc(F)ccc3OCC3CCCO3)n[nH]2)c(C)c1 (stereo not given)	/	/	/	/	.	/
O=c1oc2ccccc2c2c1C1O[C@](c3ccsc3)(Cc3ccccc31)O2	/	/	8.91µM	/	/	/
CCC(=O)NC(c1ccc(OC)cc1)c1cc(Cl)c2cccnc2c1O (stereo not given)	.	.	.	.	.	.
CCCNC(=O)N(C)C[C@@H]1Oc2ncc(Br)cc2C(=O)N([C@H](C)CO)C[C@@H]1C	/	/	/	/	.	/
Nc1ccccc1Nc1nc2ccccc2[nH]1	.	89µM	?	.	.	.
c1ccc(OCCCCn2cnc3ccccc32)cc1	.	.	.	.	.	.
COC(=O)[C@@]1(Cc2ccc(F)cc2)[C@H]2c3cc(C(=O)N4CCCC4)n(Cc4ccc(C)o4)c3C[C@H]2CN1C(=O)c1ccccc1	/	/	/	/	.	/
O=C(NC12CC3CC(CC(C3)C1)C2)c1cc(F)c(F)c(F)c1F	.	.	.	.	.	.
Cc1ccc(C2=CC(c3ccc(C)cc3)n3ncnc3N2)cc1 (stereo not given)	.	/	/	.	.	.
COc1cc(/C=N/NC2=NCCCCC2)ccc1O	.	56.2µM	.	.	.	.
C=CCn1c(-c2ccc(=O)n(Cc3ccccc3)c2)n[nH]c1=S	/	18µM	.	/	/	/
CCC(C)NC(=O)CSc1c2c(nc3ccccc13)CCCC2 (stereo not given)	.	.	.	.	17µM	.
CCc1ccccc1NC(=O)COc1ccc(C(=S)N2CCCC2)cc1	.	.	.	.	?	71µM
Cc1noc(C)c1-c1nccc(Nc2ccc(F)cc2)n1	.	.[0.501 µM]	/	/	/	/
